Dicer processing: blocks human Dicer maturation of pre-miR-21 | cat-ELCCA pre-miR-21 Dicer processing, chemiluminescence; active compounds read high | z-score at 25 µM | 47,000 tested, 6% active | AID 1347074; in the data active = z-score above about 3, passing the limit was not always enough;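 note: plate controls were vehicle for no effect and no enzyme for full effect; higher signal means more uncleaved substrate so more Dicer inhibition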
Target sequence (Q9UPY3 whole entry, looked up): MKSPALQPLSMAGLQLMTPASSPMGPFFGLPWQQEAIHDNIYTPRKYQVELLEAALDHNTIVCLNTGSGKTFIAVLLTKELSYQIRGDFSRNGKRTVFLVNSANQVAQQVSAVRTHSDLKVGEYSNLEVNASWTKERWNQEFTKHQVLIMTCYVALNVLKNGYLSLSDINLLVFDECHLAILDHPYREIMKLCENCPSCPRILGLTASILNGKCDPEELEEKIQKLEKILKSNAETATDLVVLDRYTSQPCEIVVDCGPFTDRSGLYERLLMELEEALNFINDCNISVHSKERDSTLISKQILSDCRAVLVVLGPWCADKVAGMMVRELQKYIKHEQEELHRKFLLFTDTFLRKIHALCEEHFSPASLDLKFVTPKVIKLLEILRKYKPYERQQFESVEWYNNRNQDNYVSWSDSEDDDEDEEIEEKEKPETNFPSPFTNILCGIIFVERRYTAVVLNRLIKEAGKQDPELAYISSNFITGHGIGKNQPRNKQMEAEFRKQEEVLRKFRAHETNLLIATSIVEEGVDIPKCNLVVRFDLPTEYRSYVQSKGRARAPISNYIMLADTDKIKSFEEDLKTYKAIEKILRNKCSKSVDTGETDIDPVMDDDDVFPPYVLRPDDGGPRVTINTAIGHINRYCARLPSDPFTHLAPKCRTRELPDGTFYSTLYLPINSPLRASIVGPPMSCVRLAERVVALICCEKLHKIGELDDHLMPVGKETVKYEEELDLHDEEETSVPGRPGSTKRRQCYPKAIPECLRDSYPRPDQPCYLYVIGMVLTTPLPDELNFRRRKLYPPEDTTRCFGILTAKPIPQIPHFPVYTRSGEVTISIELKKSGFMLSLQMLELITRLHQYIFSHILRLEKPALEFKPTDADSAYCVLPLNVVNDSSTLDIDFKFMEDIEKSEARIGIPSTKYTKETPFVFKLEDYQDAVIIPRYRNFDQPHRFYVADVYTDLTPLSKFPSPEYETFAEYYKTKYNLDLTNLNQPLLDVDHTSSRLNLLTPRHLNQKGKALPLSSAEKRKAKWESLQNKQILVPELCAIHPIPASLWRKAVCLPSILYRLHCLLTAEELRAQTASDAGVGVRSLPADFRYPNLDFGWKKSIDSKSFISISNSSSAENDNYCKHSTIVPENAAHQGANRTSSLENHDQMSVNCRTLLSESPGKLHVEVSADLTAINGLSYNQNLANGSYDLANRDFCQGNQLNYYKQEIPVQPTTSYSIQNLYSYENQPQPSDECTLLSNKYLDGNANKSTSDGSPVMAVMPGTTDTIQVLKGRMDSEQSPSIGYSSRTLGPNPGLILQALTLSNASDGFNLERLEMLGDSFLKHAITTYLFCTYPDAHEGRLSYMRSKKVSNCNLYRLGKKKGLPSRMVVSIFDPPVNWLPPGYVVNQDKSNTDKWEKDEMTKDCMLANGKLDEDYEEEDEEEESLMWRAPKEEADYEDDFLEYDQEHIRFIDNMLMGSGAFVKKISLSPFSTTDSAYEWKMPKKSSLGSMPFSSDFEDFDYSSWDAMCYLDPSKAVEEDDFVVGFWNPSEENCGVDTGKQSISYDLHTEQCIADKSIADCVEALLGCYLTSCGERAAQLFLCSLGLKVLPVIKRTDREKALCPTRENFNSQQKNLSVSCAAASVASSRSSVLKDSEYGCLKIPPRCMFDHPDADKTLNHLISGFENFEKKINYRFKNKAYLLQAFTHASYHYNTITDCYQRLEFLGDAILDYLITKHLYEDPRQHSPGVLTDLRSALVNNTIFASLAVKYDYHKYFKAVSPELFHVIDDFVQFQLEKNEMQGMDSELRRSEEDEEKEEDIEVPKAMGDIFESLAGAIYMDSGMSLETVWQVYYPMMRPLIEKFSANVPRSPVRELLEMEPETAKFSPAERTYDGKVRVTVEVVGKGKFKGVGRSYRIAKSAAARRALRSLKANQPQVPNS
An asterisk follows results filed as active. The sample as a whole holds a higher share of hits than the screen did.

SMILES | Dicer processing
CN(C(=O)Cn1nc(C(F)(F)F)c2c1CCCC2)c1ccccc1 | 3.8*
Oc1ccc(Nc2nc(-c3ccccc3)nc3ccccc23)cc1 | 2.2
Cc1ccc(-c2nc(NC(=O)CSc3nc(C)cc(C)c3C#N)ns2)cc1 | 0.73
O=C(CCc1nc2ccccc2[nH]c1=O)OCc1ccc(Br)cc1 | 1.6
Fc1ccc(C2Nc3cccc4cccc(c34)N2)cc1 | -0.77
CCOC(=O)Nc1ccc2c(c1)N(C(=O)NC)c1ccccc1CC2 | 3.5*
CCCS(=O)(=O)C/C(N)=N/OC(=O)c1ccc(Cl)cc1 | -0.54
CN1CCN(c2nc3c(c(=O)n(C)c(=O)n3C)n2Cc2ccccc2Cl)CC1 | 4.2*
COc1ccc(C2Nc3c(C)cc(C)cc3-c3cc(C)nn32)c(OC)c1 (stereo not given) | 3.6*
O=C1CSC(=S)N1c1c(F)cccc1Cl | -1.6
Cc1nn(-c2ccccc2)c2c1C(c1ccc(Cl)cc1Cl)C(C#N)=C(N)O2 (stereo not given) | -1.5
COc1ccccc1NC(=O)Nc1ccccc1OC | 12
COc1cc2nc(CN3CCC(C(N)=O)CC3)[nH]c(=O)c2cc1OC | 2.3
Cc1cc2n(n1)C(c1ccsc1)Nc1c(C)cccc1-2 (stereo not given) | -0.46
OCc1ccc2c(c1)OCCOCCOc1cc(CO)ccc1OCCOCCO2 | -0.61
Cn1c(NCc2ccco2)nc2c1c(=O)n(Cc1ccccc1)c(=O)n2C | 0.09
COC(=O)c1sc(N2C(=O)c3oc4ccccc4c(=O)c3C2c2ccc(C)cc2)nc1C (stereo not given) | -0.77
Cc1cc(C)c(C#N)c(OC(=O)c2c(F)cccc2F)n1 | 71*
O=C(O)c1ccccc1NS(=O)(=O)c1ccc2c3c(cccc13)C(=O)S2 | -0.85
C=CCSc1nnc2sc3ccccc3n12 | 0.61
CCOc1ccc(C2Nn3c(C)nnc3SC2C(=O)NCC2CCCO2)cc1 (stereo not given) | 3.4*
O=C(Nc1cccnc1)c1cc2nc(-c3ccc(Br)cc3)cc(C(F)(F)F)n2n1 | -1.5
CN1C(=O)C2(/C(=C(/O)c3ccc(F)cc3)C(=O)C(=O)N2CCN2CCOCC2)c2ccccc21 (stereo not given) | -0.71
CC1(C)CC(=O)C2=C(C1)Nc1ccccc1NC2c1ccc2c(c1)OCO2 (stereo not given) | -0.62
O=C(O)CNc1n[nH]c(=O)[nH]c1=O | -0.93
SMILES | Dicer processing
COc1cccc(C2SCc3cc(C)c(C)cc3CS2)c1O | -0.28
CCOC(=O)Cc1cc(C)[nH]c1C(=O)OCC | 0.19
O=C(c1cccs1)n1cc2c(n1)-c1cc(Cl)ccc1SC2 | 1.4
O=C(NCCO)C(=O)NC1CCCCC1 | -0.65
CC1(C)CC(=O)C2=C(C1)N1C(=C(C#N)C2c2ccc(F)cc2)N=C(N)c2ccccc21 (stereo not given) | 2.1
CCCS(=O)(=O)c1c(S(=O)(=O)CCC)c2ccccn2c1C(=O)c1ccc(C)cc1 | 31
O=C(NC(=S)N1CCc2ccccc21)c1cncc(C#Cc2ccccc2)c1 | 3.8*
CSc1nc(C=Nc2ccccc2)c(O)n1Cc1ccccc1Cl | 5.1*
Cc1nn(C)c(C)c1NC(=O)c1ccccc1NS(C)(=O)=O | -0.86
CCOC(=O)Cc1nn(Cc2nc(-c3ccc(C(F)(F)F)cc3)cs2)c(=O)c2ccccc12 | -1.1
CC1CCc2c(sc3nnn(CC(=O)N4CCCC4)c(=O)c23)C1 (stereo not given) | -0.75
O=C(O)CCCN1Cc2ccccc2C1 | 1.3
COc1ccc(OC)c(CNc2nc3ccccc3n2CCN2CCOCC2)c1 | 5.1*
CCc1ccc(C2C3=C(CCCC3=O)Nc3c(-c4ccccc4)c(C)nn32)cc1 (stereo not given) | -0.56
COc1ccc(C2CC(c3cc(Cl)ccc3O)=NN2)cc1 (stereo not given) | 5.8*
N/C(=N\OC(=O)Nc1ccc(Cl)cc1)c1ncc([N+](=O)[O-])s1 | -2.5
COC(=O)c1sc2cc(Cl)ccc2c1O | -1.4
C=CCc1c(C)nc(SC)nc1Nc1ccc(C)cc1 | 5.7*
COC(=O)C1=C(C)NC2=C(C(=O)CC(C)(C)C2)C1c1ccc(OCc2ccccc2)c(OC)c1 (stereo not given) | -0.7
CCOC(=O)/C(C#N)=C/c1ccc(OC)c(Br)c1 | 0.45
COC(=O)C1=C(C)NC(=O)CC1c1ccc(F)cc1 (stereo not given) | 2.2
COc1ccc(/C(C)=N/OC(=O)c2cc(OC)c(OC)c(OC)c2)cc1CSc1ccccn1 | -0.4
CCCOc1ccc(C2C(C(=O)OC)=C(C)NC3=C2C(=O)CC(c2ccc(OC)cc2)C3)cc1 (stereo not given) | 2.1
O=C(O)c1ccccc1SC1CC(=O)N(c2ccc(OC(F)(F)F)cc2)C1=O (stereo not given) | 1.5
COc1ccc(C2Nc3ccccc3-n3cccc32)cc1 (stereo not given) | 0.96
O=C(O)C(Cc1ccccc1)N1C(=O)CSC1=S (stereo not given) | -0.8
CC1=C(C(=O)OC(C)C)C(c2ccccc2Cl)n2c(nc3ccccc32)N1 (stereo not given) | 0.78
O=C(O)c1cc(-c2cc(C(=O)O)c3ccccc3n2)nc2ccccc12 | 0.45

Screens: PubChem, Center for Chemical Genomics, University of Michigan
